The source of these data is PubChem BioAssay (NCI).

Several values for one entry are separate records, joined by “and”; a condition that tells them apart may be missing. Identical values can stand only once. This is part of a sample that, as a whole, favours compounds with a hit. Of some 83,000 tested, about 20% had one in any assay.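 Interpretation: 100, growth as untreated; towards 0, rising growth inhibition; 0, no net growth; 0 to -100, cell death. Compounds scoring below 10 were considered active.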 Activity calls are given as the source filed them. Where a SMILES comes first, the peptide text is derived from it. [ ]: non-standard residue; d: D form. ξ: configuration not given here. ξV = CC(C)C(N)C(=O)O

One assay relates to M14 melanoma. Description: NCI-60 one-dose screen, 48 h (100 = growth as untreated, 0 = no growth, -100 = all killed). Conditions: 0.0025 µM. Here is the method:
Growth inhibition of the M14 human tumor cell line is measured as a screen for anti-cancer activity. Cells are grown in 96 well plates and exposed to the test compound for 48 hours. Compounds are tested at a single concentration, which is 10^-5 M for most compounds. The reported endpoint is percent growth (GI% or GIPRCNT), where numbers from 0 - 100% represent growth inhibition, and numbers from -100% - 0 represent cell death. For example, a value of 40 represents 60% growth inhibition. A value of 0 means no net growth occurred over the course of the experiment. A value of -40 indicates 40% of cells at the beginning of the experiment died by the end of the experiment. A value of -100 means all cells are dead at the end of the experiment.
NCI-60 Human Tumor Cell Lines Screen was performed using the standard one-dose NCI protocol, which is described in more detail at https://dtp.cancer.gov/discovery_development/nci-60/default.htm.
Compounds with GIPRCNT values below 10 were considered active. Activity score was based on GIPRCNT using the following formula: […]
Score is 0 for GIPRCNT values of 100 or above, 50 for GIPRCNT values of 0, and 100 for GIPRCNT values of -100.
In the case of `COc1cccc2c1C(=O)c1c(O)c3c(c(O)c1C2=O)C[C@@](O)(C(=O)CO)C[C@@H]3OC1CC(N)C(O)C(C)O1` (stereo not given in full), the growth is 90.9% (inactive).

The assay is the same for the next values; noted with them: 1 µM.
For the compound `COc1cccc2c1C(=O)c1c(O)c3c(c(O)c1C2=O)C[C@@](O)(C(=O)CO)C[C@@H]3OC1CC(N)C(O)C(C)O1` (stereo not given in full), the growth was 16.6% (inactive).

The same assay, now with this note: 2.5 µM.
Take `COc1cccc2c1C(=O)c1c(O)c3c(c(O)c1C2=O)C[C@@](O)(C(=O)CO)C[C@@H]3OC1CC(N)C(O)C(C)O1` (stereo not given in full): the growth is 50.9% (inactive).

Staying with this assay, now noted: 10 µM.
For `O=C(C(=Cc1ccccc1)C(=O)c1ccccc1)c1ccccc1`, the growth is 47.5% (inactive).
Regarding `Cc1nc(N=C(N)N)nc2ccc3ccccc3c12`, the growth is 4.95% (active).
Still for that read-out and setting: the value for `Cc1cc(O)c(C(C)C)cc1Cl` was 101% (inactive).
Still for that read-out and setting: for `NC(=O)SCC(=O)NNc1ccccc1` the value was 102% (inactive); for `O=C1C=C(O)c2ccccc2C1=O.[Ag]`, 91.3% (inactive).
As for `O=C(/C=C/c1cccnc1)c1ccccc1`, the growth is 88.6% (inactive).
The same measure, in the same setting: for `Nc1c2ccccc2nc2ccccc12` the value was 7.24% (active) and 34.6% (inactive) and 42.3% (inactive); for `Nc1ccc2cc3ccc(N)cc3nc2c1`, 107% (inactive) and 12.6% (inactive); for `O=C(Nc1ccc(C(=O)O)c(O)c1)c1ccccc1`, 106% (inactive) and 99.6% (inactive).
In the case of `NC1=C(Cl)C(=O)c2ccccc2C1=O`, the growth was 28.7% (inactive).
The same measure, in the same setting: for `CC(C)C(NC(=O)CN)C(=O)O` (stereo not given) (H-Gly-[ξV]-OH) the value was 105% (inactive) and 108% (inactive); for `OCC1OC(n2cnc3c(=S)nc[nH]c32)C(O)C1O` (stereo not given), 126% (inactive) and 32.4% (inactive).
Consider `CCN(CC)c1ccc(NC(C(=O)c2ccccc2)c2ccccc2)cc1` (stereo not given), for which the growth was 22.8% (inactive).
Same read-out and setting: for `O=C1NC(=O)c2cc([N+](=O)[O-])ccc21` the value was 118% (inactive).
On the same count and under the same terms, for `NNc1ccc2ccccc2c1` the value was 89.6% (inactive) and 96.8% (inactive).
Turning to `COc1c(O)cc2oc3cc(O)c(CC=C(C)C)c(O)c3c(=O)c2c1CC=C(C)C`, the growth is 54.4% (inactive).
With `CC1=CC(C)=Nc2ccc(Cl)cc2N1`, the growth was 102% (inactive).
On the same count and under the same terms, for `Oc1ccc(N=Nc2ccccn2)c(O)c1` the value was -6.58% (active).
Still for that read-out and setting: for `CC(=O)OCC(OC(C)=O)C(OC(C)=O)C(OC(C)=O)C(OC(C)=O)C(/C=N/Nc1ccccc1)=N/Nc1ccccc1` (stereo not given) the value was 82.3% (inactive); for `CCCCCC(C)c1ccc(O)c(C)c1` (stereo not given), 97.7% (inactive).
Same read-out and setting: for `OC(CN1CCCC2CCCCC21)c1cc2ccccc2c2ccccc12` (stereo not given) the value was -69.8% (active); for `CC[N+](CC)=c1ccc2nc3c(cc(N)c4ccccc43)oc-2c1`, -56.9% (active).
`Nc1nc(=S)c2ncn(C3OC(CO)C(O)C3O)c2[nH]1` (stereo not given): the growth is 109% (inactive) and 15.5% (inactive).
Same read-out and setting: the value for `CCCCCCCCCCCCSC(=NC)NC` was -19.2% (active) and 60.6% (inactive).
Still for that read-out and setting: the value for `O=c1ccn(C2CC(O)C(COC(c3ccccc3)(c3ccccc3)c3ccccc3)O2)c(=O)[nH]1` (stereo not given) was 81.4% (inactive).
The same measure, in the same setting: for `CN(C)C(=S)SC(=S)N(C)C` the value was 90.5% (inactive) and 93% (inactive); for `CCN1/C(=C/C=C/C=C/c2sc3ccccc3[n+]2CC)Sc2ccccc21`, -81.7% (active).
In the case of `NNc1c2ccccc2nc2ccccc12`, the growth was 66.4% (inactive).
Still for that read-out and setting: for `COC(=O)C1=COC(C)C2C[n+]3ccc4c([nH]c5ccccc54)c3CC12` (stereo not given) the value was 107% (inactive) and 94% (inactive); for `CC(=O)Nc1cc(C)ccc1C`, 101% (inactive); for `CCO/C=C1\SC(=S)N(c2cccc(O)c2)C1=O`, 105% (inactive).
Still for that read-out and setting: for `O=[N+]([O-])C1=C(c2ccccc2)SC=C(c2ccccc2)S1` the value was 65.2% (inactive).
On the same count and under the same terms, the value for `O=C(O)COc1ccc(OCC(=O)O)cc1` was 20.7% (inactive).
With `Cc1cc(NS(=O)(=O)c2ccc(N=Nc3cc(N=Nc4ccc(S(=O)(=O)Nc5cc(C)nc(C)n5)cc4)c4c(NC(=O)C(Cl)Cl)cccc4c3OC(=O)C(Cl)Cl)cc2)nc(C)n1` (tested in a mixture with another compound), the growth was 113% (inactive) and 111% (inactive).
Consider `CCCCCCCCCCCC[N+](C)(C)Cc1ccccc1`, for which the growth is 7.19% (active).
On the same count and under the same terms, for `Clc1cc(Cl)c(Cl)nn1` the value was 93% (inactive).

Still in this assay, the particulars now being: 100 µM.
Consider `O=c1ccn(C2CC(O)C(COC(c3ccccc3)(c3ccccc3)c3ccccc3)O2)c(=O)[nH]1` (stereo not given), for which the growth was 52.5% (inactive).
